Measurements: the supplement of paper PMC3545927
Some of the results follow. How many sequences the whole screen found active is unknown.

Molecular target: furin, P09958
Assay: furin cleavage Z-score vs untreated control; higher = more cleavage, active = 3.5 or more, inactive = 1 or less, 8 variable residues between constant flanks
In short: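 Furin-free reactions served as the baseline for the cleavage Z-score, which is the log read count lowess-adjusted and scaled by median absolute deviation. Counts came from released DNA, adapter-tagged by PCR and sequenced. Purified furin had cut 8-mer peptides fused to a cDNA oligonucleotide on magnetic beads during 7.5, 15 or 30 min at 1:10 enzyme:substrate.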
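Also: purified furin at 1:10 enzyme:substrate in 50 mM HEPES pH 7.5.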

Chain of furin, P09958 (P09958 whole entry): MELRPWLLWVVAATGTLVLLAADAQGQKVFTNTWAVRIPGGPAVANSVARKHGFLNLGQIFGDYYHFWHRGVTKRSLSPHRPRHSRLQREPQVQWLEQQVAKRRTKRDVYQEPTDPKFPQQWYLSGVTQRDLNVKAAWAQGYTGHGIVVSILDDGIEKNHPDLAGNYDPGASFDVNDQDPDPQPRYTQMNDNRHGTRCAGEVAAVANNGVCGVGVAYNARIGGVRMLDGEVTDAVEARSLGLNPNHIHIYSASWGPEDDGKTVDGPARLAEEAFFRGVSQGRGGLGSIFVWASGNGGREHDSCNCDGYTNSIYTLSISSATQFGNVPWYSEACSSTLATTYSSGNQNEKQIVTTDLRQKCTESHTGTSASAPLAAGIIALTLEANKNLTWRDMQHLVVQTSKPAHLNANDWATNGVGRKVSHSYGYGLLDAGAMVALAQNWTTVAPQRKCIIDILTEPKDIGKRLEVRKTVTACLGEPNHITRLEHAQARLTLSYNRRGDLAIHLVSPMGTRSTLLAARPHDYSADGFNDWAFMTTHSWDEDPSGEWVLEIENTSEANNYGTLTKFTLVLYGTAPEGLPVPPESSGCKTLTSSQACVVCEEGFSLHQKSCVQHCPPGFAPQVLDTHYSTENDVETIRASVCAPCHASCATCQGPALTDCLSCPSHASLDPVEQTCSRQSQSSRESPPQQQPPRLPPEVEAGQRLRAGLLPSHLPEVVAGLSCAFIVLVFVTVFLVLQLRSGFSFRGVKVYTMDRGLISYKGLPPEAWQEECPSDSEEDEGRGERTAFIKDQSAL

Sequence | furin cleavage Z-score (7.5 min) | furin cleavage Z-score (15 min) | furin cleavage Z-score (30 min)
CAFEECSQHLAGNASASA [HC1667] | 1.36 | 0.54 (inactive) | -0.544 (inactive)
CAHNSRKKREAGNASASA [FS-1340] | 11.8 (active) | 13.6 (active) | 9.48 (active)
CAFHYVTGMTAGNASASA [HC1210] | 0.168 (inactive) | -0.792 (inactive) | -0.653 (inactive)
CAGFGAYMSKAGNASASA [HC792] | 1.73 | -1.14 (inactive) | 1.32
CARKARALGTAGNASASA [FS-2034] | 7.98 (active) | 9.85 (active) | 7.74 (active)
CARKAKEEGTAGNASASA [FS-2957] | -0.545 (inactive) | 1.07 | -0.377 (inactive)
CARARRQLGTAGNASASA [FS-3184] | 4.41 (active) | 5.24 (active) | 4.88 (active)
CAEVNCHRPSAGNASASA [HC2361] | 1.09 | 1.04 | -0.207 (inactive)
CAPFDLLDFNAGNASASA [CS3] | -0.762 (inactive) | -0.626 (inactive) | -1.52 (inactive)
CAMREVPCHRAGNASASA [HC2426] | -1.33 (inactive) | -0.795 (inactive) | -0.936 (inactive)
CAARAQAPPPAGNASASA [HC958] | -1.14 (inactive) | -1.1 (inactive) | -1.17 (inactive)
CAARARHRKNAGNASASA [FS-1512] | 3.46 | 4.75 (active) | 6.6 (active)
CAARARNKREAGNASASA [FS-217] | 9.23 (active) | 10.8 (active) | 7.52 (active)
CARKKKHRKNAGNASASA [FS-2265] | 0.00727 (inactive) | -0.00103 (inactive) | -1.45 (inactive)
CANQRRNKREAGNASASA [FS-279] | 13.2 (active) | 11.8 (active) | 8.6 (active)
CAARAAWETAAGNASASA [HC1567] | 1.07 | 0.154 (inactive) | -0.51 (inactive)
CAEGCGWAGWAGNASASA [HC205] | -0.871 (inactive) | 1.45 | -1.04 (inactive)
CATESDIRTEAGNASASA [HC1485] | -0.326 (inactive) | -0.524 (inactive) | -0.55 (inactive)
CAVVCCSMSRAGNASASA [HC2093] | 0.591 (inactive) | 1.03 | 0.426 (inactive)
CARWKRYQRSAGNASASA [FS-142] | 9.87 (active) | 10.7 (active) | 9.68 (active)
CARWKRTQSQAGNASASA [FS-2845] | -0.543 (inactive) | 1.6 | 1.76

Sequence | furin cleavage Z-score (7.5 min) | furin cleavage Z-score (15 min) | furin cleavage Z-score (30 min)
CARWKRYRRWAGNASASA [FS-1077] | 10.1 (active) | 12.1 (active) | 10.9 (active)
CARWGRYEGGAGNASASA [FS-2844] | -0.438 (inactive) | -2.78 (inactive) | -1.36 (inactive)
CARWKRTQRHAGNASASA [FS-2623] | 8.7 (active) | 11.5 (active) | 8.86 (active)
CARWKRQNFHAGNASASA [FS-2471] | 1.47 | 0.449 (inactive) | 3.01
CALVVLATATAGNASASA [HC832] | 1.79 | 1.59 | 0.476 (inactive)
CAREECSQHLAGNASASA [HC1673] | 1.67 | 1.9 | 0.967 (inactive)
CAEERREKREAGNASASA [FS-905] | 4.27 (active) | 4.96 (active) | 6.98 (active)
CAWARRHKREAGNASASA [FS-1502] | 10.7 (active) | 9.83 (active) | 7.82 (active)
CANDIREKREAGNASASA [FS-179] | 3.92 (active) | 4.37 (active) | 4.65 (active)
CANKARLKKIAGNASASA [FS-694] | -0.0765 (inactive) | -1.98 (inactive) | -2.55 (inactive)
CASTKCSAHLAGNASASA [HC2514] | -0.0801 (inactive) | 1.2 | 0.075 (inactive)
CATCTTPCSGAGNASASA [HC1958] | -0.852 (inactive) | 0.00782 (inactive) | -0.733 (inactive)
CAHQNIVDVQAGNASASA [HC507] | -1.69 (inactive) | -1.38 (inactive) | 0.384 (inactive)
CARRGRFLNQAGNASASA [FS-3047] | -0.612 (inactive) | -0.298 (inactive) | 1.14
CACRFRFGRQAGNASASA [FS-405] | 2.68 | 3.98 (active) | 2.63
CATVSRTGRQAGNASASA [FS-1660] | 0.744 (inactive) | 2.19 | 3.07
CAYNNRPWRPAGNASASA [FS-392] | -1.33 (inactive) | -0.755 (inactive) | -0.205 (inactive)
CAHNNRVGRQAGNASASA [FS-596] | 3.21 | 3.29 | 4.86 (active)
CATGDNTTTSAGNASASA [HC1341] | 0.632 (inactive) | 0.808 (inactive) | -0.0812 (inactive)
CAEVMCHRPSAGNASASA [HC2346] | -0.818 (inactive) | -0.184 (inactive) | 0.158 (inactive)
CADCMEECSQAGNASASA [HC1820] | -0.19 (inactive) | 0.0434 (inactive) | -0.219 (inactive)
